Measurements from PubChem BioAssay (NCATS).
Values joined by “and” are separate entries in the source; they are usually repeats but may differ in a detail not shown here. Identical values can stand only once. Inconclusive results are not listed. Active and inactive are the calls of the source. Unless noted, calls come from the whole dose curve; as a rule, active = well fitted curve in the direction sought with a large enough effect; inconclusive = small, poorly fitted or top-dose-only effect, or another doubt; inactive = no such curve, though single readings can be large; an effect the other way counts as inactive or inconclusive.

How the values were obtained:
[1] = Cell Viability - BJ (AID 421; calls by dose curve;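 note: potency is the fitted concentration of half-maximal effect; cells exposed to compound for 40 hours at 37 °C before readout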); conditions: BJ fibroblast viability, qHTS
Method in brief: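 Cytotoxicity as drop in intracellular ATP (CellTiter-Glo, 20 min RT) after 40 hr compound exposure of BJ fibroblasts at 37 °C. Titrations scaled between DMSO and 100 uM tamoxifen, Hill-fitted for AC50.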

[2] = Cell Viability - HUV-EC-C (AID 542); conditions: HUV-EC-C endothelial cell viability, qHTS; series mostly up to 92.2 µM; note: % is set by controls: 0 for no effect and ±100 for the full control effect; nearly all actives have a fitted effect of over 35% in size
Method in brief: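 HUV-EC-C normal human vascular endothelial cells, 1000 cells/well, pre-incubated 5 hr at 37 °C, then exposed to compounds for 40 hr at 37 °C in complete medium. Viability measured as intracellular ATP by CellTiter-Glo luminescence; AC50 from Hill fits.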

[3] = Cellular Toxicity (caspase-3) HUV-EC-C (AID 656); conditions: HUV-EC-C cells, caspase-3 activation (apoptosis), vehicle = 0, 100 µM tamoxifen = 100%; series mostly up to 92.2 µM
Method in brief: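 HUV-EC-C cells (1000/well) in complete medium, compound-treated 16 h at 37 °C; caspase-3/7 activity read by Caspase-Glo 3/7 luminescence. Normalized to DMSO (basal) and 100 uM tamoxifen (100%); AC50 from Hill-equation concentration-response fits.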

[4] = Cellular Toxicity (caspase-3) MRC-5 (AID 659); conditions: MRC-5 cells, luminescence, normalized: DMSO 0%, 10 µM staurosporine 100%; series mostly up to 91.7 µM
Method in brief: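 Concentration-dependent caspase 3/7 activation is measured in human normal lung fibroblasts (MRC-5) following 16-hour treatment. AC50 values come from standard Hill-equation modeling of luminescence normalized to DMSO and 10 uM staurosporine.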

[5] = Cellular Toxicity (caspase-3) Mesangial (AID 660); conditions: mesangial cells, normalized: DMSO 0%, 100 µM tamoxifen 100%; series mostly up to 91.7 µM;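 note: cells exposed to compound for 16 h before the caspase read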
Method in brief: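 Human renal glomerular mesangial cells (1000/well) were treated with compounds for 16 h at 37 °C in complete medium, then caspase 3/7 activity was read by Caspase-Glo luminescence. Data were normalized to DMSO and 100 uM tamoxifen; AC50 from Hill fits.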

[6] = Cellular Toxicity (caspase-3) SK-N-SH (AID 661); conditions: SK-N-SH caspase-3 activation, qHTS; series mostly up to 91.7 µM
Method in brief: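 SK-N-SH human neuroblastoma cells (1500/well) were treated with compounds for 16 hr at 37 °C in complete medium; caspase 3/7 activity was read by Caspase-Glo luminescence. AC50 came from Hill fits of data normalized to DMSO and 10 uM staurosporine.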

[7] = Cellular Toxicity (caspase-3) Hek293 (AID 664); conditions: HEK293 caspase-3 activation, DMSO = 0%, 100 µM tamoxifen = 100%; at 92.2 µM (top of the series);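 note: cells exposed to compound for 16 h at 37 °C before readout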
Method in brief: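 HEK293 cells were exposed to compounds in complete medium for 16 hr at 37 °C, then caspase-3/7 activity was read by Caspase-Glo 3/7 luminescence after 20 min at room temperature. Data normalized to DMSO and 100 uM tamoxifen; AC50 from Hill fits.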

[8] = Cellular Toxicity (caspase-3) NIH 3T3 (AID 666); conditions: NIH 3T3 caspase-3 activation, apoptosis/toxicity; series mostly up to 92.2 µM;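 note: caspase signal read after 16 h compound exposure; 0% = DMSO basal and 100% = 100 µM tamoxifen stimulation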
Method in brief: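 Mouse NIH 3T3 fibroblasts (1000 cells/well) were treated with compound for 16 hr at 37°C in complete medium; caspase-3/7 activity was read by Caspase-Glo luminescence. Normalized to DMSO and 100 uM tamoxifen; AC50 from Hill fits.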

[9] = MultiTox-Fluor Cytotoxicity Assay - LYMP1-001 - Dead Cells (AID 946); conditions: LYMP1-001 lymphoblastoid cells, dead-cell protease fluorescence; series mostly up to 92.2 µM
Method in brief: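 Cytotoxicity as increased dead-cell protease fluorescence (bis-AAF-R110, 485/520 nm), read 60 min after MultiTox-Fluor reagent. Human lymphoblastoid line exposed 16 h; Hill-fitted AC50, with DMSO as 0% and 15 uM tetraoctylammonium bromide as 100%.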

[10] = Cell Viability - LYMP1-002 - Assay at 16 hr (AID 948); conditions: LYMP1-002 lymphoblastoid cell viability; series mostly up to 92.2 µM;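 note: 0% = DMSO alone and full effect = 92 µM tetraoctylammonium bromide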
Method in brief: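 LYMP1-002 human lymphoblastoid cells, 2500/well, were treated with compounds for 16 hr at 37 C in complete medium. Viability was read as intracellular ATP by CellTiter-Glo luminescence, and AC50 was derived from a Hill fit to concentration-response data.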

[11] = MultiTox-Fluor Cytotoxicity Assay - LYMP1-003 - Live Cells (AID 962); conditions: LYMP1-003 lymphoblastoid cells, MultiTox-Fluor live-cell protease fluorescence; series mostly up to 92.2 µM;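 note: 0% = DMSO only and full loss = 92 µM tetraoctylammonium bromide; cytotoxic hits lower the live-cell protease signal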
Method in brief: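 LYMP1-003 human lymphoblastoid cells (2500/well) in complete medium were preincubated 5 hr at 37 C, then exposed to compounds for 16 hr at 37 C. Live-cell protease cleavage of GF-AFC read by fluorescence (Ex/Em 405/510); AC50 from Hill fits.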

[12] = Cell Viability - LYMP2-003 (AID 965); conditions: LYMP2-003 lymphoblastoid cell viability; series mostly up to 92.2 µM;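 note: cells exposed to compounds for 24 h before reading; 0% = DMSO only and full effect = 92 µM tetraoctylammonium bromide; nearly all actives have a fitted effect of over 50% in size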
Method in brief: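 Human lymphoblastoid LYMP2-003 cells, 2500/well, exposed to compounds for 24 h at 37 C in complete medium. Viability read as intracellular ATP by CellTiter-Glo luminescence; AC50 from Hill-equation fits of qHTS concentration-response data.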

[13] = Cell Viability - LYMP2-013 (AID 970); conditions: LYMP2-013 lymphoblastoid cells viability; series mostly up to 92.2 µM;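 note: 0% = DMSO only and full inhibition = tetraoctylammonium bromide control; nearly all actives have a fitted effect of over 55% in size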
Method in brief: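 Human lymphoblastoid cells, 2500/well, were preincubated 5 hr at 37 C, then treated with compounds for 24 hr at 37 C in complete medium. Intracellular ATP was read by CellTiter-Glo luminescence; AC50 from Hill-equation fits of concentration-response data.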

[14] = Cell Viability - LYMP2-015 (AID 971); conditions: LYMP2-015 lymphoblastoid cell viability; series mostly up to 92.2 µM;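 note: 0% = DMSO only and full effect = 92 µM tetraoctylammonium bromide; nearly all actives have a fitted effect of over 55% in size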
Method in brief: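 Human lymphoblastoid cells (2500/well) in complete medium were preincubated 5 hr at 37 C, then compound-treated 24 hr at 37 C. Intracellular ATP was read by CellTiter-Glo luminescence after 30 min at room temperature; AC50 came from Hill-equation concentration-response fits.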

[15] = Cell Viability - LYMP2-017 (AID 972); conditions: LYMP2-017 lymphoblastoid cell viability; series mostly up to 92.2 µM; note: % is set by controls: 0 for no effect and ±100 for the full control effect; nearly all actives have a fitted effect of over 55% in size
Method in brief: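 Human lymphoblastoid cells (2500/well) were seeded in complete medium, held 5 hr at 37 C, then exposed to compounds for 24 hr at 37 C. Intracellular ATP was read by CellTiter-Glo luminescence after 30 min at room temperature, with AC50 values from Hill-equation fits.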

[16] = Cell Viability - LYMP2-007 (AID 979); conditions: LYMP2-007 lymphoblastoid cell viability; series mostly up to 92.2 µM;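 note: cells exposed to compound for 24 h before reading; 0% = DMSO only and the negative end = 92 µM tetraoctylammonium bromide; nearly all actives have a fitted effect of over 60% in size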
Method in brief: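 Human lymphoblastoid cells (2500/well) were plated in complete medium, incubated 5 hr at 37 C, then exposed to compounds for 24 hr at 37 C. Intracellular ATP was read by CellTiter-Glo luminescence after 30 min at room temperature; AC50 from Hill fits.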

[17] = qHTS Assay for Identification of Small Molecule Inducers of Hypoxia Response (AID 2120; active = well fitted curve in the direction sought with a large enough effect in the signal ratio, with a control signal flat, not every such curve was filed as active; the % refers to the signal ratio; note: 0% is about no effect); conditions: hypoxia response reporter cells, beta-lactamase ratio readout; series mostly up to 104 µM
Method in brief: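 HRE-beta-lactamase reporter in CellSensor HRE-bla ME-180 cells, 2500 cells/well in Opti-MEM with 0.5% dialyzed FBS; compounds tested as titration series, 17 h at 37 degrees C. CCF4 substrate 2.5 h at room temperature; AC50 from 460/530 nm ratio.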

[18] = molecular target: Peroxisome proliferator-activated receptor alpha (Homo sapiens) (UniProt Q07869); test: qHTS assay for small molecule agonists of the peroxisome proliferator-activated receptor alpha (PPARalpha) signaling pathway (AID 651778); conditions: PathHunter PPARalpha complementation, chemiluminescence, 6 h; stronger effect = higher value; note: % of control where 0% means no effect
Method in brief: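 Chemiluminescence from complemented enzyme reported PPARalpha activation in cells after 6 hr of compound treatment at 37 C. The detection reagent was incubated for 60 min at room temperature, and compounds were scored as agonists.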

[19] = qHTS assay for small molecule agonists of the antioxidant response element (ARE) signaling pathway measured by Nrf2-dependant transcriptional activity - cell viability counter screen (AID 720653; active = well fitted curve in the direction sought with a large enough effect in the repeat runs; an effect the other way counts as inactive or inconclusive; note: % is set by controls: 0 for no effect and ±100 for the full control effect); conditions: ARE-bla HepG2 viability, CellTiter-Glo ATP luminescence, 16 h; stronger effect = lower value
Method in brief: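 Cytotoxicity counter screen: intracellular ATP quantified by CellTiter-Glo luminescence in the same ARE-bla HepG2 plates, after 16 h compound exposure and a 2 h beta-lactamase substrate step.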

[20] = qHTS assay for cell viability of the p53RE-bla HCT-116 cell line (AID 743292); conditions: p53RE-bla HCT-116 viability, ATP luminescence, 16 h; series mostly up to 95 µM; note: % is set by controls: 0 for no effect and ±100 for the full control effect; nearly all actives have a fitted effect of over 55% in size
Method in brief: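 Luminescent ATP quantitation (CellTiter-Glo) served as the viability read-out; reagent was added after 16 h compound exposure at 37 C and read after 30 min at room temperature. Cells: p53RE-bla HCT-116, 4,000 per well.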

Chain of Peroxisome proliferator-activated receptor alpha (Homo sapiens) (Q07869 whole entry, looked up): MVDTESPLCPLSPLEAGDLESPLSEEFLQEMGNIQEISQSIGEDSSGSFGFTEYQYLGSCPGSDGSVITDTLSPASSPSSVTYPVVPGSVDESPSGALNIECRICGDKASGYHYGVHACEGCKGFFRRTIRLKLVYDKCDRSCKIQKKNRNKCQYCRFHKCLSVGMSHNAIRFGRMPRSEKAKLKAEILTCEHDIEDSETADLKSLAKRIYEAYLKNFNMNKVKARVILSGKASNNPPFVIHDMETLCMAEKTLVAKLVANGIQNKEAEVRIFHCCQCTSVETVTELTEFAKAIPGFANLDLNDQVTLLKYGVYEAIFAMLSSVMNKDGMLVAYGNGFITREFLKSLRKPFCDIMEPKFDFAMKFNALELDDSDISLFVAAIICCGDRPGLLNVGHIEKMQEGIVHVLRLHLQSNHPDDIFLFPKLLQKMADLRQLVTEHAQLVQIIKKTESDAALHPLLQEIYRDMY

c1ccc(P(c2ccccc2)c2ccccc2)cc1
inactive: Potency [1] > 92 µM | Potency [2] | outcome [3] | outcome [4] | outcome [5] | Potency [6] | caspase-3 activation [7] -0.936% | Potency [8] | outcome [9] | outcome [10] | outcome [11] | Potency [12] | Potency [13] | Potency [14] | Potency [15] | Potency [16] | Potency [17] | max response [18] -4.42% | max response [19] -10.4% | Potency [20]

CC(C)[C@]12CC(=O)[C@H](C)[C@H]1C2
inactive: Potency [1] > 92 µM | Potency [2] | outcome [3] | outcome [4] | outcome [5] | Potency [6] | caspase-3 activation [7] -0.456% | Potency [8] | outcome [9] | outcome [10] | outcome [11] | Potency [12] | Potency [13] | Potency [14] | Potency [15] | Potency [16] | Potency [17] | max response [18] 5.79% and -0.343% | max response [19] -4.23% and -2.13% | Potency [20]

Cc1cccc(C)c1N
inactive: Potency [1] > 92 µM | Potency [2] | outcome [3] | outcome [4] | outcome [5] | Potency [6] | caspase-3 activation [7] 0.142% | Potency [8] | outcome [9] | outcome [10] | outcome [11] | Potency [12] | Potency [13] | Potency [14] | Potency [15] | Potency [16] | Potency [17] | max response [18] 1.61% | max response [19] 4.9% | Potency [20]

O=[N+]([O-])c1cccc(O)c1
inactive: Potency [1] > 92 µM | Potency [2] | outcome [3] | outcome [4] | outcome [5] | Potency [6] | caspase-3 activation [7] 0.974% | Potency [8] | outcome [9] | outcome [10] | outcome [11] | Potency [12] | Potency [13] | Potency [14] | Potency [15] | Potency [16] | Potency [17] | max response [18] -4.41% | max response [19] -0.267% | Potency [20]

Clc1cc(Cl)c(Cl)c(Cl)c1
inactive: Potency [1] > 92 µM | Potency [2] | outcome [3] | outcome [4] | outcome [5] | Potency [6] | caspase-3 activation [7] -0.644% | Potency [8] | outcome [9] | outcome [10] | outcome [11] | Potency [12] | Potency [13] | Potency [14] | Potency [15] | Potency [16] | Potency [17] | max response [18] -0.217% | max response [19] -5.74% | Potency [20]

Oc1cc(Cl)ccc1Cl
inactive: Potency [1] > 92 µM | Potency [2] | outcome [3] | outcome [4] | outcome [5] | Potency [6] | caspase-3 activation [7] -1.46% | Potency [8] | outcome [9] | outcome [10] | outcome [11] | Potency [12] | Potency [13] | Potency [14] | Potency [15] | Potency [16] | Potency [17] | max response [18] -3.18% and 0.376% | max response [19] 14.5% and -2.04% | Potency [20]
